# MOR-DOR inv ag: inverse agonist of human OPRM1-OPRD1 heterodimerization | P35372+P41143 | 340,000 compounds, 0.21% hits | cell-based MOR-DOR heterodimer luminescence, inverse agonism | inhibition, % at 9.3 µM; in the data active = inhibition above about 22%, passing the limit was not always enough;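 note: 0% = cells with DMSO and 100% = wells without cells with DMSO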
# Target sequence (P35372 whole entry, looked up): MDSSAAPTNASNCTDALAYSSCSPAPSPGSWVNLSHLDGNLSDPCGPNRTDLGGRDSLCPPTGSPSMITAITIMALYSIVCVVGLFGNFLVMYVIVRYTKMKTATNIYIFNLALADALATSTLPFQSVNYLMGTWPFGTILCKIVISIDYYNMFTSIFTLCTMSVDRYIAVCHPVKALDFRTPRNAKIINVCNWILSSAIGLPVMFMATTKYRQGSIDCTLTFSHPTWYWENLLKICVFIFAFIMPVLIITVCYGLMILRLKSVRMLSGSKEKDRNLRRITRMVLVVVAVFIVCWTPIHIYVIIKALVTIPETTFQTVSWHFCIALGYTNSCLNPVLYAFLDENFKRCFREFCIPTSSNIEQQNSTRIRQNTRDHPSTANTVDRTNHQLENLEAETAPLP
# Target sequence (P41143 whole entry, looked up): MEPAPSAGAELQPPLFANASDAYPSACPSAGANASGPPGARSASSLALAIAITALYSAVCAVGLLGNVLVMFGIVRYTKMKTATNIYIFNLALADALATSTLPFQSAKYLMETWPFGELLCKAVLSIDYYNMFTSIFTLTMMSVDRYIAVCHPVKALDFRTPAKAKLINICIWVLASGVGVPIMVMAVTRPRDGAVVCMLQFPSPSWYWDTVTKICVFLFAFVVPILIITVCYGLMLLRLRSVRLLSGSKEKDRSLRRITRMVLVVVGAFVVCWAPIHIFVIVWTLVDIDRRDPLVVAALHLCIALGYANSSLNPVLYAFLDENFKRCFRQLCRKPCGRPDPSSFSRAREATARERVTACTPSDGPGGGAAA
# HTR5A ag ctr: counter-screen for OPRM1-OPRD1 agonists: human HTR5A agonism; P47898; HTR5A agonist assay, luminescence, cell-based; activation, % at 9.3 µM; 340,000 compounds, 0.61% hits; in the data active = activation mostly above about 9.5%, no sharp cut-off; inactive = mostly below about 7.6%;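 note: 0% = cells with vehicle only and 100% = reference agonist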
# HTR5A inv ctr: HTR5A inverse agonism, opioid heterodimer counter-screen | P47898 | inhibition, % at 9.3 µM | HTR5A cell line, luminescence | 340,000 compounds, 0.083% hits | AID 504634; in the data active = inhibition mostly above about 23%, no sharp cut-off; inactive = mostly below about 18%;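 note: 0% = cells with DMSO and 100% = no-cell wells with DMSO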
# MOR-DOR ag: OPRM1-OPRD1 heterodimerization agonism. cells, luminescence. P35372+P41143. 340,000 compounds, 0.3% hits. AID 504326. activation, % at 9.3 µM;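 note: 0% = vehicle-treated cells and 100% = reference agonist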
# OPRM1-D1 ag cf: OPRM1-OPRD1 heterodimer agonism, confirmation | shares compounds with MOR-DOR ag | cells, MOR-DOR heterodimerization, luminescence complementation | activation, % at 9.3 µM | 830 compounds, 45% hits | AID 504904;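 note: 0% = vehicle-treated cells and 100% = reference agonist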
# HTR5A ag counter: HTR5A agonism, opioid heterodimer counter-screen; 830 compounds, 8% hits; HTR5A agonist counterscreen, cell luminescence; activation, % at 9.3 µM; shares compounds with MOR-DOR ag; in the data active = activation above about 17%;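 note: 0% = vehicle-treated cells and 100% = reference agonist response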
# Active calls of the source: *; i = inactive; · = no result given. Hits are enriched below; roughly 1.1% of the tested compounds scored in any of these assays. Cut-off read from the data, not from the text of the source, unless noted: active = activation above about 18%; inactive = the rest.
SMILES,MOR-DOR inv ag,HTR5A ag ctr,HTR5A inv ctr,MOR-DOR ag,OPRM1-D1 ag cf,HTR5A ag counter
Cc1ccc(NC(=O)c2ncn(CCCN[C@H](C)c3cccc4ccccc34)n2)cc1C,-393,6,-22,85*,56*,-1
NC(=O)c1ccccc1Nc1nc(NCCO)nc(N2CCCC2)n1,12,1,-18,-2,·,·
Cc1cc(C)c(NC(=O)COC(=O)COc2ccc3c(C)cc(=O)oc3c2)c(Cl)c1,2,4,-10,-1,·,·
COc1ccc(CCN2CC(C(=O)N(C)Cc3ccc(C)o3)CCC2=O)cc1 (centres undefined),15,-3,-10,-3,·,·
COCCCNC(=O)/C=C/c1cccc(Cl)c1,0,0,3,0,·,·
C#CC(=O)N(c1ccc(OC)c(OC)c1)C(C(=O)NC1CCCC1)c1cccs1 (centres undefined),-228,4,-51,39*,19*,21*
C/C=C(\C)CN1CCC(n2nccc2NC(=O)CCc2ccccc2)CC1,-110,-4,7,20*,3,-2
CCCN(CC(=O)Nc1ccccc1C)C(=O)c1ccc(C(=O)c2ccccc2)cc1,-12,7,-20,2,·,·
COc1cccc(C(C)NC(=O)Cc2cccs2)c1 (centres undefined),-1,7,8,0,·,·
COc1ccc2cc(C)c(SCC(=O)Nc3cc(C)on3)nc2c1,-110,0,-1,18*,10,4
O=C(NC(c1ccc(Cl)cc1)c1c(O)ccc2ccccc12)c1ccccc1 (centres undefined),9,-1,-3,-2,·,·
Cc1ccc2sc(N(CCCN(C)C)C(=O)c3ccc(S(=O)(=O)N(C)Cc4ccccc4)cc3)nc2c1C,-260,0,0,40*,1,-2
Cc1ccc(NC(=O)CNCC(c2ccccc2)N(C)C)cc1F (centres undefined),-205,3,16,40*,-2,-3
CC1=C([N+](=O)[O-])C(c2ccc(Cl)cc2)NC(=O)N1C (centres undefined),8,2,-7,-2,·,·
CCOC(=O)C1(CCOc2ccccc2)CCN(Cc2ccc(OC)cc2)CC1,i,-1,5,224*,4,7
CCOC(=O)C1(Cc2cccc(F)c2)CCN(Cc2cnn(CC)c2)CC1,-332,1,-16,68*,-3,-9
O=C(C1=C(c2ccccc2)C(=O)c2ccccc2C1=O)c1ccccc1,-132,3,-9,20*,6,0
CCNC(=S)Nc1ccc(Cc2nc3ccccc3[nH]2)cc1,24,-2,8,-4,·,·
CCOCCCN(C(=O)Cn1nnc(-c2ccc(OC)c(OC)c2)n1)C(C(=O)NCC1CCCO1)c1ccc(F)cc1 (centres undefined),9,0,-4,-2,·,·
COc1ccc(CN(C(C)=O)c2ccccc2C(=O)O)cc1,4,-2,6,-1,·,·
CCOC(=O)c1sc(NC(=O)CSc2nc(-c3ccco3)cc(C(F)(F)F)n2)c(C(=O)OCC)c1C,10,1,-10,-2,·,·
CCOC(=O)C1(CCOc2ccccc2)CCN(Cc2ccc(NC(C)=O)cc2)CC1,i,-4,10,92*,8,7
Nc1nc(SCC(=O)Nc2ccccc2)nc2nc3c(cc12)CCCC3,-194,9,-52,35*,7,5
CC(C)c1ccc(S(=O)(=O)Nc2ccc(SC(F)F)cc2)cc1,-114,2,-7,18*,0,-4
CCc1noc(C)c1C(=O)OCC(=O)c1ccccc1OC,-4,2,12,1,·,·
SMILES,MOR-DOR inv ag,HTR5A ag ctr,HTR5A inv ctr,MOR-DOR ag,OPRM1-D1 ag cf,HTR5A ag counter
C=CCn1c(SCC(=O)Nc2ccc(S(N)(=O)=O)cc2)nnc1-c1cnccn1,6,0,-3,-1,·,·
CCOC(=O)N1CCc2c(sc3nc4n(c(=O)c23)N=C(c2ccc(OC)cc2)CS4)C1,-132,-1,23,26*,4,2
C=CCC1(CC=C)CCCN1C(=O)CC1C(=O)NCCN1Cc1cccc(OC)c1OC (centres undefined),-3,-1,-12,1,·,·
N#C/C(=C(/O)COC(=O)COc1cccc(Br)c1)c1nc2ccccc2[nH]1,-143,7,-19,26*,14,0
CCOC(=O)C1(CCCc2ccccc2)CCN(Cc2nccn2CC)CC1,-17,9,1,2,·,·
Cc1cc(OCC(O)CN(C)C(=O)C(C)Oc2ccccc2)ccc1Cl (centres undefined),11,6,0,-2,·,·
CCN(CC)S(=O)(=O)c1ccc(C(=O)OCCN2C(=O)c3cccc4c(N5CCOCC5)ccc(c34)C2=O)cc1,22,2,-6,-4,·,·
COc1ccc(CCn2c(=S)[nH]c3cc(C(=O)NCc4ccco4)ccc3c2=O)cc1OC,-127,-1,-1,28*,24*,5
Cc1ccc(C)c(-n2cc(CNCCCn3cccn3)c(-c3ccccc3)n2)c1,i,-8,5,243*,218*,-1
O=C(Nc1cc(Sc2ccccn2)cc([N+](=O)[O-])c1)c1ccc([N+](=O)[O-])cc1,-147,14*,-13,32*,1,35*
O=C(NCCCc1ccccc1)C(=O)NCC1OCCN1S(=O)(=O)c1cc(F)ccc1F (centres undefined),17,2,10,-3,·,·
CSCCC(/C(O)=C(\C#N)c1nc2ccccc2[nH]1)N1C(=O)c2ccccc2C1=O (centres undefined),-264,1,-2,58*,49*,1
O=C(NCC(c1ccc(F)cc1)N1CCOCC1)c1ccc(-c2ccccc2)cc1 (centres undefined),-78,-2,15,21*,1,-3
CC(C)CNC(=O)COc1ncnc2sccc12,17,2,-5,-4,·,·
Cc1ccc(S(=O)(=O)Nc2cccc(C(=O)NCC(c3ccco3)N(C)C)c2)cc1F (centres undefined),-44,-1,2,8,·,·
CCOC(=O)C1(CCOc2ccccc2)CCN(Cc2cc(OC)ccc2OC)CC1,-260,3,-10,53*,1,17*
O=C(O)c1ccccc1C(=O)c1ccc2c(c1)N(Cc1ccc(Cl)c(Cl)c1)C(=O)CO2,-24,-2,6,5,·,·
NC1=C(Br)C(=O)c2ncccc2C1=O,-101,3,-11,20*,0,-19
Nc1nc(Br)c2ccccc2c1-c1ccccc1,-27,4,-12,5,·,·

# Source: PubChem BioAssay (The Scripps Research Institute Molecular Screening Center)
